Only a selection was taken, and hits are over-represented in it overall.
LASV entry inh – qHTS for Inhibitors of binding or entry into cells for Lassa Virus | Lassa virus pseudotype entry inhibition, cell reporter | Potency, µM (top dose mostly 37.9 µM), without a hit: at the top dose activity change, negative = inhibition, usual class: inhibitors | 300,000 compounds, 1.2% hits | AID 540256, 2011; calls by dose curve; tested in HEK293 cells; note: potency is the fitted concentration of half-maximal effect; % is set by controls: 0 for no effect and ±100 for the full control effect; nearly all actives have a fitted effect of over 50% in size
CHX counter – Cycloheximide Counterscreen for Small Molecule Inhibitors of Shiga Toxin; cell reporter, cycloheximide protein synthesis inhibition counterscreen; max response, %; 300,000 compounds, 12% hits; AID 2314, 2010; in the data active = max response mostly above about 13%, no sharp cut-off; inactive = mostly below about 14%; note: read at 38.3 µM for the half of the compounds with a filed dose; 0% is about no effect
Shiga toxin inh – A qHTS for Small Molecule Inhibitors of Shiga Toxin | Vero cells, Shiga toxin protein synthesis inhibition reporter | inhibition, % at 38.7 µM | 290,000 compounds, 9.2% hits | AID 2315, 2010; in the data active = inhibition mostly above about 28%, no sharp cut-off; inactive = mostly below about 43%; note: 0% is about no effect
AMA1-RON2 inh – qHTS for Inhibitors of AMA1-RON; Towards Development of Antimalarial Drug Lead: Primary Screen; Plasmodium falciparum AMA1 (3D7) - RON2 peptide interaction; 360,000 compounds, 0.2% hits; AlphaScreen AMA1-biotinylated RON2 peptide binding; Potency, µM (doses to about 58.2 µM), inactives show at the top dose activity change, negative = inhibition, actives largely listed as inhibitors; active = well fitted inhibition curve with a large enough effect; inconclusive = small, poorly fitted or top-dose-only effect; inactive = no such curve, though single readings can be large or run the other way;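 note: potency is the fitted concentration of half-maximal effect; 0% = vehicle wells and -100% = peptide control; nearly all actives have a fitted effect of over 45% in size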
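AMA1 (3D7) with his tag at 25 nM final met compounds first, then biotinylated RON2 peptide at 25 nM; detection used donor plus acceptor beads, 10 µg/mL apiece, read by AlphaScreen after 30 min at room temperature.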
MARV entry inh – qHTS for inhibitors of binding or entry into cells for Marburg Virus; Marburg virus pseudotyped entry inhibition, cell reporter; Potency, µM (highest dose often 37.8 µM), inactives show at the highest dose activity change, negative = inhibition, most hits filed as inhibitors; 300,000 compounds, 1.8% hits; calls by dose curve; tested in HEK293 cells; note: potency is the fitted concentration of half-maximal effect; % is set by controls: 0 for no effect and ±100 for the full control effect
* marks the source's active call; other numbers are inactive results; [ ] = another dose, or the depositor's remark.

`Cc1cccc(C(=O)N2CCC(=O)N(C(COCc3ccc(Cl)cc3)Cc3ccccc3)CC2)c1` (stereo not given) gave LASV entry inh 10.3µM*, CHX counter -5.8, Shiga toxin inh -17.6, AMA1-RON2 inh -16.6% and MARV entry inh -4.2%.
Screening CC(=O)c1c(C)[nH]c(C(=O)OCC(=O)Nc2ccc3c(c2)OCCO3)c1C returned LASV entry inh inconclusive, AMA1-RON2 inh 2.9%[11.6 µM] and MARV entry inh inconclusive.
For COc1ccc(NC(=O)NCCn2nnc3cc(S(=O)(=O)N(C)C)ccc32)cc1 the results were LASV entry inh -19.3%[46.1 µM].
`C=CCn1c(C)cc(C(=O)COC(=O)/C=C/c2cccc(OC)c2)c1C` gave CHX counter 27.3*, Shiga toxin inh 4.3 and AMA1-RON2 inh -15.2%.
COc1cc(-c2noc(-c3ccc(NCc4cccnc4)c([N+](=O)[O-])c3)n2)cc(OC)c1OC was read as LASV entry inh -3.0%[46.1 µM] and MARV entry inh -2.7%[46.1 µM].
Screening CCCCNc1ncnc2c1cnn2-c1ccccc1 returned LASV entry inh inconclusive, CHX counter 60.9*, Shiga toxin inh 91.9*, AMA1-RON2 inh 0.0% and MARV entry inh 10µM*.
Cc1ccc(/C=C/C2=NN(C)C(=O)CC2)cc1 was read as LASV entry inh 1.8%, CHX counter 26.7*, Shiga toxin inh 62.7*, AMA1-RON2 inh -9.1% and MARV entry inh inconclusive.
COC(=O)c1ccc(-n2c(C)cc(C(=O)CCl)c2C)cc1 was read as CHX counter 18.7, Shiga toxin inh -7.6 and AMA1-RON2 inh -13.4%.
CCOC(=O)c1cc2nc(-c3ccccc3)cc(C)n2n1 was read as LASV entry inh 10.5%, CHX counter -3.4, AMA1-RON2 inh -9.7% and MARV entry inh -2.5%.
Screening CCCS(=O)(=O)Nc1ccc(Nc2c3ccccc3nc3ccccc23)c(OC)c1 returned LASV entry inh 0.708µM*, AMA1-RON2 inh -26.3% and MARV entry inh inconclusive.
`Cc1cc(-c2nnc(SCC(=O)Nc3nccs3)o2)no1` gave CHX counter 19.7*, Shiga toxin inh 43.1* and AMA1-RON2 inh -17.3%.
`COc1ccc(C)cc1NC(=O)NCc1ccco1` gave LASV entry inh 9.6%, CHX counter 1.9, Shiga toxin inh -2.6, AMA1-RON2 inh 6.7% and MARV entry inh 22.9%[14.2 µM].
CCOC(=O)c1nc(C)sc1-c1ccnn1S(=O)(=O)c1ccccc1C(F)(F)F was read as LASV entry inh -10.7%, CHX counter 5.6, Shiga toxin inh -3.7, AMA1-RON2 inh -8.0% and MARV entry inh -12.0%[46.1 µM].
`COc1cccc(CNS(=O)(=O)c2ccc3c(c2)C(C(C)C)C(=O)N3)c1` (stereo not given) gave LASV entry inh 13.3%[46.1 µM].
O=C(NCCN1CCOCC1)c1cc2ccccc2o1 was read as LASV entry inh 10.3%, CHX counter -3.6, Shiga toxin inh -2.8, AMA1-RON2 inh 0.9% and MARV entry inh 14.0%[46.1 µM].
`Cc1nc2cc(NC(=O)c3ccc([N+](=O)[O-])s3)ccc2s1` gave LASV entry inh inconclusive, CHX counter 34.3*, Shiga toxin inh 52.3*, AMA1-RON2 inh 4.0% and MARV entry inh inconclusive.
O=C1C=C(N2CCOCC2)C2(CCCCC2)O1 was read as LASV entry inh inconclusive, CHX counter 27.6*, Shiga toxin inh 85.4, AMA1-RON2 inh -10.6% and MARV entry inh 17.6%.
Screening N#C/C(N=Nc1ccccc1O)=N\Nc1ccccc1O returned AMA1-RON2 inh -15.1%.
Screening COc1cc(SC)ccc1C(=O)Nc1c(C)cccc1C returned LASV entry inh 13.7%, CHX counter 13.0*, Shiga toxin inh 14.8, AMA1-RON2 inh 7.8% and MARV entry inh inconclusive.
Screening O=c1cnc2ccccc2n1Cc1ccc(Br)cc1 returned LASV entry inh 18.4%, CHX counter 17.8*, Shiga toxin inh 55.5*, AMA1-RON2 inh -2.5% and MARV entry inh 4.2%[46.1 µM].
CC(/C=N/NC(=O)c1cc(-c2ccc(C)s2)[nH]n1)=C\c1ccccc1 was read as LASV entry inh inconclusive, CHX counter 9.1, Shiga toxin inh -14.9, AMA1-RON2 inh -17.5% and MARV entry inh inconclusive.
For CCOC(=O)c1ccc(NCCOC)c([N+](=O)[O-])c1 the results were LASV entry inh inconclusive, CHX counter 40.0*, Shiga toxin inh 88.0*, AMA1-RON2 inh -20.0% and MARV entry inh inconclusive.
C=CCc1ccc(OCC(O)CN2CCC(Cc3ccccc3)CC2)c(OC)c1 (stereo not given) was read as LASV entry inh 12.6µM*, CHX counter 7.6, Shiga toxin inh -7.5, AMA1-RON2 inh -6.8% and MARV entry inh inconclusive.
For CCn1c(C(=O)Nc2c(C)cccc2C)cc2sc(Cl)cc21 the results were MARV entry inh -12.5%[46.1 µM].
For CCN1CCN(Cc2ccccc2NC(=O)Nc2ccc(C)cc2)CC1 the results were LASV entry inh inconclusive, CHX counter 23.9*, Shiga toxin inh 36.1*, AMA1-RON2 inh 0.9% and MARV entry inh inconclusive.
For COc1cccc(N=Nc2ccc3cccnc3c2O)c1 the results were CHX counter 29.7*, Shiga toxin inh 62.3* and AMA1-RON2 inh -68.5%.
Cc1ccc(NC(=O)CSc2nnnn2C)cc1S(=O)(=O)N(C)C was read as LASV entry inh 26.0%, CHX counter 16.7*, Shiga toxin inh 31.2, AMA1-RON2 inh 12.8% and MARV entry inh 1.7%.
`Cc1cc(C)n2cc(CSc3ccc(Cl)cc3)nc2n1` gave CHX counter 27.0*, Shiga toxin inh 49.3* and AMA1-RON2 inh -8.3%.
CC(C)(C)C(=O)Oc1cccc(Nc2ncnc3ccccc23)c1 was read as LASV entry inh -1.9%[46.1 µM], CHX counter 9.6*, Shiga toxin inh 10.3, AMA1-RON2 inh -2.3% and MARV entry inh inconclusive.
For O=C(OCC(=O)c1ccccc1Br)c1ccncc1 the results were LASV entry inh inconclusive, CHX counter 24.2*, Shiga toxin inh 62.6*, AMA1-RON2 inh 1.9% and MARV entry inh 0.5%.
For CCOC(=O)c1c(C)[nH]c(C(=O)CC(=O)OC)c1C the results were CHX counter 10.0, Shiga toxin inh 41.3 and AMA1-RON2 inh -1.5%.
`O=C(N/N=C/C=C\c1ccccc1[N+](=O)[O-])c1cccs1` gave LASV entry inh -4.1%, CHX counter 11.9, Shiga toxin inh 11.6, AMA1-RON2 inh 82.5% and MARV entry inh 15.9%.
Cc1ccc(-c2ccc(CCC(=O)O)n2-c2ccc(C(C)C)cc2)cc1 was read as LASV entry inh -15.7%[46.1 µM] and MARV entry inh 4.8%[46.1 µM].
`Cc1cc(O)c(C(=O)Nc2cccc(Cl)c2)c(=O)n1C` gave CHX counter 32.6, Shiga toxin inh 46.6* and AMA1-RON2 inh 9.8%.
CCCC(=O)N1CCC1(C)C(=O)NS(=O)(=O)c1cc2c(cc1C)CCCS2(=O)=O (stereo not given) was read as AMA1-RON2 inh 0.2%.

Screens: PubChem, National Center for Advancing Translational Sciences (NCATS)
